# Test results published in the supplement of paper PMC7866885, “A novel bicyclic 2,4-diaminopyrimidine inhibitor of Streptococcus suis dihydrofolate reductase” (PeerJ, 2021).
# ± gives the standard deviation.
# Test system: Streptococcus suis HE06
# Test: percent growth relative to DMSO control; higher = less growth inhibition
# Details: 10 µM; incubation time 18 h
# Method: (§1)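 CLSI broth microdilution: 5x10^4 CFU of Streptococcus suis (strain P1/7 or HE06) incubated with 10 µM Pathogen Box compound in cation-adjusted Mueller Hinton broth, 37 °C, 5% CO2, 18 h. Growth read as OD600 and expressed as percent of the DMSO-treated control (100%); mean ± SD of three independent experiments.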
row,SMILES,percent growth
1,CC(C)(C)C(=O)N(CCCCCCN1C[C@H](O)[C@@H](O)[C@H](O)[C@H]1CO)C1CCCCCC1,122 ± 27%
2,CC(C)n1nc(-c2cc3c(Cl)cccc3[nH]2)c2c(N)ncnc21,112 ± 45%
3,CC(=O)Oc1ccccc1C(=O)Nc1ncc([N+](=O)[O-])s1,42.5 ± 18%
4,Cc1nn(C)cc1C(C)Nc1nncc(-c2ccc(C(F)(F)F)cc2)n1 (stereo not drawn),116 ± 20%
5,COc1ccc(N(CCc2cccc(C)n2)C(C)=O)cc1,112 ± 54%
6,O=C(CCC1CCCCC1)Nc1cccc(-c2nnc(-c3ccco3)o2)c1,93.8 ± 3.7%
7,CC1CS(=O)(=O)CCN1/N=C/c1ccc([N+](=O)[O-])o1 (stereo not drawn),85.9 ± 6.6%
8,CCCn1c(CNc2ccccc2O)nc2ccccc21,62.6 ± 7.6%
9,CS(=O)(=O)c1cccc(-c2cnc3[nH]cc(-c4ccc(CCC(=O)O)cc4)c3c2)c1,68.7 ± 5.5%
10,Nc1ncnc2c1c(Cc1cccc3ccccc13)nn2CC1CCNCC1,105 ± 44%
11,Cc1cc(C)n2nc(C(=O)Nc3cc(C(F)(F)F)ccc3N3CCOCC3)nc2n1,240 ± 280%
12,O=C(NCCN1CCCC1)c1cc(NCCN2CCOCC2)nc2ccc(Cl)cc12,95.2 ± 4.7%
13,Nc1nccc2ccc(-c3ccc4nccn4c3)cc12,85.8 ± 25%
14,CNc1cc(C)nc(C2CN(C(=O)c3n[nH]c4ccccc34)CCO2)c1 (stereo not drawn),89.6 ± 5.4%
15,CC(C)(CN)c1nc(-c2ccc(Cl)c(O)c2)c(-c2ccnc(N)n2)[nH]1,90.9 ± 6.5%
16,c1cncc(NCc2ccc(-c3cc4ccncc4cc3OC3CCNCC3)s2)c1,100 ± 18%
17,Cc1nnc(NCc2cccc(Cl)c2)c2ccccc12,80.1 ± 8.7%
18,N#CCN(CCCCN1CCN(c2ccc(F)cc2)CC1)C(=O)OCc1ccccc1,93.7 ± 14%
19,C[C@H](C(N)=O)N1CCCC[C@H]1c1ccc(OCc2cccc(F)c2)cc1,85.5 ± 23%
20,CNC1C(OC2C(OC3C(O)C(O)C(NC(=N)N)C(O)C3NC(=N)N)OC(C)C2(O)C=O)OC(CO)C(O)C1O (stereo not drawn),99.9 ± 10%

row,SMILES,percent growth
1,c1ccc(-c2[nH]c3ccccc3c2C(c2ccccn2)N2CCCC2)cc1 (stereo not drawn),88.5 ± 4.3%
2,N#Cc1ccc(-c2cnc(N)c(-c3ccc(C(N)=O)cc3)n2)cc1,114 ± 46%
3,C[C@H](c1ccc2c(c1)CCCC2)N(C)c1ncc2c(N)nc(N)nc2n1,84.7 ± 9.1%
4,CC(=O)N(CCN(C(=O)c1ccc(F)cc1)c1ccccc1)c1ccccc1,86.6 ± 26%
5,CC(C)(C)n1nc(Cc2ccc(F)c(Cl)c2)c2c(N)ncnc21,91.5 ± 3.1%
6,COc1cc(Br)cc2cc(C(=O)Nc3cccc(C(F)(F)F)c3)c(=O)oc12,116 ± 26%
7,CS(=O)(=O)Cc1nc2ccccc2oc1=O,67.6 ± 7.5%
8,c1ccc(Oc2ccc(-c3cc(N4CCOCC4)[nH]n3)cc2)cc1,81.2 ± 21%
9,O=C(NCc1nnc2n1CCCCC2)c1ccc(-c2ccc(F)cc2)o1,82.7 ± 15%
10,NCC(=O)N1CCn2c(nc(-c3ccccc3)c2Nc2ccc3c(c2)OCO3)C1,97.6 ± 33%
11,Cc1ccc(Oc2ccc(NC(=O)CNc3ccccc3N3CCCC3=O)cc2)cc1,86.9 ± 11%
12,CC1(C)Cc2c(c(N3CCOCC3)nc3snc(Br)c23)CO1,94.1 ± 2%
13,Cc1ccc2c(c1C)NC(=O)C21NN=C(c2ccccc2)S1 (stereo not drawn),0.434 ± 0.78%
14,Clc1cccc(CO[C@H]2CCc3ccccc3[C@@H]2n2ccnn2)c1,97.4 ± 3.9%
15,CC1=Nc2ccc(Cl)cc2C(c2ccccc2)N1CCNC(=O)CN(C)C (stereo not drawn),84.8 ± 4.2%
16,c1ccc(-c2nc(NC3CCCCC3)cc(C3CC3)n2)nc1,7.51 ± 12%
17,CC(C)(C)c1ccc(N[C@@H]2CCCC[C@H]2NC(=O)c2ccco2)cc1,104 ± 7.9%
18,C[C@H]1c2cccc(O)c2C(=O)C2=C(O)[C@]3(O)C(=O)C(C(N)=O)=C(O)[C@@H](N(C)C)[C@@H]3[C@@H](O)[C@@H]21,10.4 ± 18%
19,N=C(N)Nc1ccc(-c2ccc(-c3ccc(N=C(N)N)c(Cl)c3)o2)cc1Cl,27.7 ± 29%

# Test system: Streptococcus suis P1/7
# Test: as above
# Details: 10 µM; incubation time 18 h
# Method: as §1
row,SMILES,percent growth
1,CC(C)(C)C(=O)N(CCCCCCN1C[C@H](O)[C@@H](O)[C@H](O)[C@H]1CO)C1CCCCCC1,130 ± 56%
2,CC(C)n1nc(-c2cc3c(Cl)cccc3[nH]2)c2c(N)ncnc21,74.2 ± 5.9%
3,CC(=O)Oc1ccccc1C(=O)Nc1ncc([N+](=O)[O-])s1,35.5 ± 5.8%
4,Cc1nn(C)cc1C(C)Nc1nncc(-c2ccc(C(F)(F)F)cc2)n1 (stereo not drawn),103 ± 32%
5,COc1ccc(N(CCc2cccc(C)n2)C(C)=O)cc1,62.6 ± 12%
6,O=C(CCC1CCCCC1)Nc1cccc(-c2nnc(-c3ccco3)o2)c1,111 ± 46%
7,CC1CS(=O)(=O)CCN1/N=C/c1ccc([N+](=O)[O-])o1 (stereo not drawn),85.1 ± 16%
8,CCCn1c(CNc2ccccc2O)nc2ccccc21,82.1 ± 38%
9,CS(=O)(=O)c1cccc(-c2cnc3[nH]cc(-c4ccc(CCC(=O)O)cc4)c3c2)c1,52.9 ± 34%
10,Nc1ncnc2c1c(Cc1cccc3ccccc13)nn2CC1CCNCC1,75 ± 5.4%
11,Cc1cc(C)n2nc(C(=O)Nc3cc(C(F)(F)F)ccc3N3CCOCC3)nc2n1,81.4 ± 16%
12,O=C(NCCN1CCCC1)c1cc(NCCN2CCOCC2)nc2ccc(Cl)cc12,83.1 ± 11%
13,Nc1nccc2ccc(-c3ccc4nccn4c3)cc12,61.4 ± 20%
14,CNc1cc(C)nc(C2CN(C(=O)c3n[nH]c4ccccc34)CCO2)c1 (stereo not drawn),105 ± 50%
15,CC(C)(CN)c1nc(-c2ccc(Cl)c(O)c2)c(-c2ccnc(N)n2)[nH]1,79.2 ± 20%
16,c1cncc(NCc2ccc(-c3cc4ccncc4cc3OC3CCNCC3)s2)c1,66.3 ± 22%
17,Cc1nnc(NCc2cccc(Cl)c2)c2ccccc12,85.4 ± 29%
18,N#CCN(CCCCN1CCN(c2ccc(F)cc2)CC1)C(=O)OCc1ccccc1,75.8 ± 19%
19,C[C@H](C(N)=O)N1CCCC[C@H]1c1ccc(OCc2cccc(F)c2)cc1,63.4 ± 26%
20,CNC1C(OC2C(OC3C(O)C(O)C(NC(=N)N)C(O)C3NC(=N)N)OC(C)C2(O)C=O)OC(CO)C(O)C1O (stereo not drawn),86.1 ± 18%

row,SMILES,percent growth
1,c1ccc(-c2[nH]c3ccccc3c2C(c2ccccn2)N2CCCC2)cc1 (stereo not drawn),108 ± 23%
2,N#Cc1ccc(-c2cnc(N)c(-c3ccc(C(N)=O)cc3)n2)cc1,73.1 ± 4.3%
3,C[C@H](c1ccc2c(c1)CCCC2)N(C)c1ncc2c(N)nc(N)nc2n1,76.6 ± 18%
4,CC(=O)N(CCN(C(=O)c1ccc(F)cc1)c1ccccc1)c1ccccc1,69 ± 13%
5,CC(C)(C)n1nc(Cc2ccc(F)c(Cl)c2)c2c(N)ncnc21,105 ± 51%
6,COc1cc(Br)cc2cc(C(=O)Nc3cccc(C(F)(F)F)c3)c(=O)oc12,115 ± 52%
7,CS(=O)(=O)Cc1nc2ccccc2oc1=O,88.2 ± 53%
8,c1ccc(Oc2ccc(-c3cc(N4CCOCC4)[nH]n3)cc2)cc1,61.7 ± 32%
9,O=C(NCc1nnc2n1CCCCC2)c1ccc(-c2ccc(F)cc2)o1,106 ± 42%
10,NCC(=O)N1CCn2c(nc(-c3ccccc3)c2Nc2ccc3c(c2)OCO3)C1,71.3 ± 25%
11,Cc1ccc(Oc2ccc(NC(=O)CNc3ccccc3N3CCCC3=O)cc2)cc1,104 ± 14%
12,CC1(C)Cc2c(c(N3CCOCC3)nc3snc(Br)c23)CO1,82.2 ± 20%
13,Cc1ccc2c(c1C)NC(=O)C21NN=C(c2ccccc2)S1 (stereo not drawn),0.432 ± 0.48%
14,Clc1cccc(CO[C@H]2CCc3ccccc3[C@@H]2n2ccnn2)c1,95.9 ± 18%
15,CC1=Nc2ccc(Cl)cc2C(c2ccccc2)N1CCNC(=O)CN(C)C (stereo not drawn),84.5 ± 16%
16,c1ccc(-c2nc(NC3CCCCC3)cc(C3CC3)n2)nc1,0.494 ± 1.2%
17,CC(C)(C)c1ccc(N[C@@H]2CCCC[C@H]2NC(=O)c2ccco2)cc1,78.1 ± 19%
18,C[C@H]1c2cccc(O)c2C(=O)C2=C(O)[C@]3(O)C(=O)C(C(N)=O)=C(O)[C@@H](N(C)C)[C@@H]3[C@@H](O)[C@@H]21,1.89 ± 3.3%
19,N=C(N)Nc1ccc(-c2ccc(-c3ccc(N=C(N)N)c(Cl)c3)o2)cc1Cl,53.1 ± 27%
